The full ranking holds about 110,000 compounds; the median of “z-score” is about -0.1, and the highest 2% start at about 2. What follows is part of a selection rich in the highest values, with near analogues and random picks from the rest. Calls of active or inactive are those of the source.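 Rule for the calls: active = z-score in the third read window above 3 or below -3; inactive = the rest.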
The molecules below were run against Metabotropic glutamate receptor 8 (Rattus norvegicus) (UniProt P70579) (assay: mGluR8 Gi/Go-coupled signaling modulation – cell-based, rat, thallium flux, HTS, primary screen (AID 488969)). Details: HEK293 rat mGluR8, GIRK (G protein-gated inwardly rectifying potassium channel) thallium flux, FluoZin2; at 10 µM; stronger effect = higher value; submaximal glutamate (EC20) added with thallium.
Sequence of Metabotropic glutamate receptor 8 (Rattus norvegicus) (P70579 whole entry, looked up): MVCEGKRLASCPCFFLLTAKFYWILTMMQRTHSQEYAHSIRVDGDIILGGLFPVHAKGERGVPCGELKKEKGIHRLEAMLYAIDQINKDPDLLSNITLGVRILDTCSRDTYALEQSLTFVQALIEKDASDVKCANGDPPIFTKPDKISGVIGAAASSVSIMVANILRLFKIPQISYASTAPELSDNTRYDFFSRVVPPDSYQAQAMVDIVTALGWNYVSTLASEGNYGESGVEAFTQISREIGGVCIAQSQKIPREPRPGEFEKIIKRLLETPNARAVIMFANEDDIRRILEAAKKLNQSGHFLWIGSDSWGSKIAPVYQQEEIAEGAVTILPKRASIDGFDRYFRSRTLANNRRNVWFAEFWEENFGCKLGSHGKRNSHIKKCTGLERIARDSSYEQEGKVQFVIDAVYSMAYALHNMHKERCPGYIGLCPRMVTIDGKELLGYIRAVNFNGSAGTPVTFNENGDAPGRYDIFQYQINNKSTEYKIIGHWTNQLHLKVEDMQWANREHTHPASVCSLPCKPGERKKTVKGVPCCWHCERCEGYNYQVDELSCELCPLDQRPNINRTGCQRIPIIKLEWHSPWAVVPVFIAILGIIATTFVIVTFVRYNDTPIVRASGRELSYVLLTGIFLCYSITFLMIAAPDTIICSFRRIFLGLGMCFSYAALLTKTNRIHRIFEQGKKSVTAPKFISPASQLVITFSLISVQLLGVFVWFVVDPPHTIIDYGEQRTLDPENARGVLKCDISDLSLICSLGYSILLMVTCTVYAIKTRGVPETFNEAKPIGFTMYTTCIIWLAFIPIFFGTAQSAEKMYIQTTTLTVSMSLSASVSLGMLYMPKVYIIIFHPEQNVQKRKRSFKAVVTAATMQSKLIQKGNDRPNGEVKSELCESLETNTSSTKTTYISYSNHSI

Compound	z-score
CC(C)(C)c1cc[n+](/C(C(=S)NC2CC2)=C(/[O-])c2ccc(Cl)s2)cc1	-0.275
CCOc1ccccc1CNC(=O)CCNC(=O)Cn1ccc2ccccc2c1=O	0.269
CN(C)c1ccc(/C=C/c2nnnn2-c2ccccc2)cc1	-0.556
O=C(OCc1nc2ccccc2s1)C1CCN(S(=O)(=O)c2cccs2)CC1	0.023
c1ccc(Cn2c(Sc3nnnn3-c3ccccc3)nnc2-c2ccccc2)cc1	0.223
COc1ccc(CC(=O)n2c(CC#N)nc3ccccc32)cc1OC	0.0175
CCOc1ccc(-c2nnn(CC(=O)NCc3ccco3)n2)cc1	0.0502
COc1cccc(NC(=O)CCSc2ccc3ccccc3n2)c1	-0.0656
CCOC(=O)CC1ON(C)C(=O)N1c1ccc([N+](=O)[O-])cc1 (centres undefined)	0.0464
CCOc1ccc(NC(=O)Cn2nnc(-c3ccccc3NC(=O)c3cccs3)n2)cc1	-0.124
COc1ccc(/C=N/c2oc(-c3ccccc3)cc2C#N)cc1OC	0.0441
Cc1cc(C)nc(/N=C(\N)Nc2cccc([N+](=O)[O-])c2)n1	-1.04
CC(C)(C)C1CCC2(CC1)C(Nc1cccc(C(F)(F)F)c1)=NC(=S)N2CC#N (centres undefined)	2.58
O=C(CCc1ccccc1)NC(=S)Nc1cccc(Br)c1	0.0148
O=c1[nH][nH]c(-c2ccccc2)c1C=Nc1ccccc1	-0.278
O=C(COc1ncnc2sccc12)N1CCc2ccccc2C1	0.0441
CCc1cc(-c2n[nH]c(=S)n2C(C)c2ccccc2)cs1 (centres undefined)	2.55
O=c1c2ccccc2[nH]c(=S)n1CC1CCCO1 (centres undefined)	0.302
Cn1c(CCN2CCN(c3ccc(F)cc3)CC2)nc2cc(NC(=O)c3ccco3)ccc21	-2.09
COc1cccc(NC(=O)COC(=O)c2c3c(nc4ccccc24)CCC(C)C3)c1 (centres undefined)	-0.604
O=C(CSc1nnc(-c2ccccc2)n1-c1ccccc1)N1c2ccccc2Sc2ccccc21	-1.52
Cc1ccnc(NC(=S)NC(=O)/C=C/c2ccco2)c1	3.2 (active)
COC(=O)c1ccccc1NC(=O)c1cn(-c2ccc(C)c(C)c2)c(=O)c2ccccc12	0.0214
CCN(CC)S(=O)(=O)c1ccc(NC(=O)Cn2cnc3ccccc3c2=O)cc1	-0.403
Cc1ccccc1C(=O)Nc1nnc(-c2ccc(F)cc2)o1	-0.035
C#CCN(C)CC/C=C1\c2ccccc2CSc2ccccc21	1.63
Cc1ccc(-n2[nH]c(C)c(C=Nc3ccc4[nH]c(=O)[nH]c4c3)c2=O)cc1	-0.443
CCOC(=O)Cn1c(=N)n(CCOc2ccc3ccccc3c2)c2ccccc21	1.25
Cc1ccc(Cl)cc1NC(=S)NCc1cccn1C	6.81 (active)

Source: PubChem BioAssay AID488969 (Vanderbilt High Throughput Screening Facility, 2010)
